Screening results: PubChem BioAssay, National Center for Advancing Translational Sciences (NCATS)
KDM5B inh: Primary screen for KDM5B Histone Demethylases FDH-coupled qHTS. Potency, µM (doses to about 57.7 µM), most hits filed as inhibitors. KDM5B demethylase, FDH-coupled NADH fluorescence (FDH is formaldehyde dehydrogenase). Lysine-specific demethylase 5B (Homo sapiens), Q9UGL1. hit rate 2.6% among 220,000; active = well fitted inhibition curve with a large enough effect; also: 0% is about no effect; nearly all actives have a fitted effect of over 70% in size
Target sequence (Q9UGL1 whole entry, looked up): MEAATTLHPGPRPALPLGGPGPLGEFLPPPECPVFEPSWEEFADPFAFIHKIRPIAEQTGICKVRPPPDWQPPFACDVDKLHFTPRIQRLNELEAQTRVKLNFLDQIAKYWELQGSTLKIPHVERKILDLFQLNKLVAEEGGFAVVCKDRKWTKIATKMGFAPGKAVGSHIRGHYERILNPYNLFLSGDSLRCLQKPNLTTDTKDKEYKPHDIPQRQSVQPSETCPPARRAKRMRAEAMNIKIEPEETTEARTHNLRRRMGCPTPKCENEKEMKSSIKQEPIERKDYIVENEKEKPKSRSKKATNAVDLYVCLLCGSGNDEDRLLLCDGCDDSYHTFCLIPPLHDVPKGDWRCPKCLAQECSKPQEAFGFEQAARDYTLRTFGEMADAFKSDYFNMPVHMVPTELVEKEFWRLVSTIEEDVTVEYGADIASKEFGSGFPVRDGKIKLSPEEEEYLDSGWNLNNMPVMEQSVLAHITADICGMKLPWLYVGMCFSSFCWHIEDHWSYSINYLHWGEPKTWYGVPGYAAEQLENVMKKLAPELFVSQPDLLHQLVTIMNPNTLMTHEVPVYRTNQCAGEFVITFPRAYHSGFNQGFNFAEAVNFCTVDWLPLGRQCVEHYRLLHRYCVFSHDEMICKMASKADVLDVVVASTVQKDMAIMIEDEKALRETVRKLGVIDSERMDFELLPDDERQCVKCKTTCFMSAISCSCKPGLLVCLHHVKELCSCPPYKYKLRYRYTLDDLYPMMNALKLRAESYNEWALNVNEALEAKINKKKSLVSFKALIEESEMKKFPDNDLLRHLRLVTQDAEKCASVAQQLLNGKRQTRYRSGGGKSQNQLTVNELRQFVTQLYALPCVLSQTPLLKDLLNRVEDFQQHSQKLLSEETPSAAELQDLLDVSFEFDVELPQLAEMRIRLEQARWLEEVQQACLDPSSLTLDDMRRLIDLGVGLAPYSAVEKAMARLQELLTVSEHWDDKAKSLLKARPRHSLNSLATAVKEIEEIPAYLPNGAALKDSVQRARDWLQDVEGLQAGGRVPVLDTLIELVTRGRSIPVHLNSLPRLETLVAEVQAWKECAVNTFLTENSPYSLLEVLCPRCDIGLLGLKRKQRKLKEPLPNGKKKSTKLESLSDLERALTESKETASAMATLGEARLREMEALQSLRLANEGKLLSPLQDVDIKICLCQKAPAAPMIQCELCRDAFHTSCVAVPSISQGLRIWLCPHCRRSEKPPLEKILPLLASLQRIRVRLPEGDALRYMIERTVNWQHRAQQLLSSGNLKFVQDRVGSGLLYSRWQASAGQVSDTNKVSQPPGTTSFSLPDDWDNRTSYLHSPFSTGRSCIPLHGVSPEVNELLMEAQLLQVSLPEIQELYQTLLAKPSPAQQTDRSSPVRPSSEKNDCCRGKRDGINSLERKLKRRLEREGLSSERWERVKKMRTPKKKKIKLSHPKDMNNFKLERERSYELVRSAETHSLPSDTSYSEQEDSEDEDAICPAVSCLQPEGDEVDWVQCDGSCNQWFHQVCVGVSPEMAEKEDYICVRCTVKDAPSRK
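Compound dilutions met 200 nM (final) KDM5BΔAP for 10 min at room temperature before substrate addition. The substrate mix held 12.5 µM H3K4me3 with cofactors 25 µM α-ketoglutarate and 50 µM Fe²⁺. NADH signal gain over 30 min defined activity.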
An asterisk follows results filed as active; i = inactive. Shown is part of a subset that was picked to be rich in hits. Potency is read from the fitted curve at half-maximal effect.

SMILES | KDM5B inh
Cc1cn2nnc(C(=O)NCCC3=CCCCC3)c2c(=O)[nH]1 | i
CC(C)CC(=O)Nc1cccc(C(=O)Nc2cccc(C(=O)O)c2)c1 | i
O=C(CN1CCCCC1)Nc1oc2ccccc2c(=O)c1-c1ccc(Cl)cc1 | i
COc1ccc(CCN(C)Cc2nc(-c3ccccn3)no2)cc1OC | i
O=C(C1CCCN1c1nc2ncccc2o1)N1CCCC1 (centres undefined) | 40µM*
Cc1oc2c(c1C(=O)N1CCOCC1)CN(Cc1cccnc1)CC2 | i
COc1cc(OC)cc(-c2onc(C)c2C(=O)NCCCOC(C)C)c1 | i
CC(=O)Nc1ccc(SCCCC(=O)c2ccc(F)cc2)cc1 | i
Fc1ccccc1CN1CCCC2(CCN(c3cnccn3)C2)C1 (centres undefined) | 32µM*
CN1C(=O)c2ccc(NC(=O)Cn3nc4c(cc3=O)CCCC4)cc2C1=O | 28µM*
Cc1nn2c(c1-c1ccccc1[S+](C)(=O)[O-])N(CCC(C)C)CCC2 | 22µM*
CCOc1ccccc1N1CCN(C(=O)CNC(=O)c2ccc(OC)c(OC)c2)CC1 | i
CC(C)c1ccc(NC(=O)c2c(F)cccc2Cl)cc1 | i
CCOc1ccc(C(C)NC(=O)CC2Sc3ccccc3NC2=O)cc1OCC (centres undefined) | i
Cc1cccc(OCCSc2nc3cc(S(=O)(=O)N(C)C)ccc3o2)c1 | i
CCc1ccc(NC(=O)C2CC(=O)N(c3n[nH]c4cccc(F)c34)C2)cc1 (centres undefined) | 35µM*
Cc1cc(C)cc(-n2ncc3c(OCC(=O)NC4CCS(=O)(=O)C4)ncnc32)c1 (centres undefined) | i
Cc1ccc2nc(C)c(C(=O)/C=C/c3ccccc3C)c(-c3ccccc3)c2c1 | i
COCC(=O)NCc1nc(-c2cccc(F)c2)c(-c2ccccn2)[nH]1 | i
COc1ccc(-c2[nH]nc3ncc(-c4ccc(CO)cc4)nc23)cc1F | i
COc1ccccc1NC(=O)N1CCc2c([nH]c3ccccc23)C1C(F)(F)F (centres undefined) | i
CN(C)c1ccc(NC(=S)N[C@H]2CO[C@H]3[C@@H]2OC[C@H]3OC(=O)Nc2cccc3ccccc23)cc1 | i
Cc1nn(-c2ccc(C(C)(C)C)cc2)c(C)c1[C@@H]1C=C[C@@H](NC(=O)NCc2ccccc2)C1 | 32µM*
O=C(NCc1ccccc1)[C@H]1CN(Cc2ccccc2)C[C@H]1C(=O)O | i
COc1ccc(CN2CCCC3(CC(C(C)C)=NO3)C2)cc1 (centres undefined) | i
SMILES | KDM5B inh
O=c1cc(N2CCOCC2)oc2c(-c3cccc4[nH]ccc34)nccc12 | i
COc1ccc(CN2CCC3(CC2)CC(O)CCO3)cc1 (centres undefined) | i
C=CCNC(=O)c1ccc(COc2ccc(Cl)cc2)cc1 | i
Cc1noc(C)c1S(=O)(=O)N1CCC[C@H](n2c(=O)n(C)c3cccnc32)C1 | i
COc1ccc(-c2cc(C(=O)NCC3CCCO3)c3cc(C)ccc3n2)cc1 (centres undefined) | i
N#CCSc1ccccc1C(=O)Nc1ccc2c(c1)CCC2 | i
CCN(CC)c1cc(CCC(=O)NCCOC)ccn1 | 18µM*
O=C(c1cccnc1)N1CCC2(CC1)CC(OCC1CC1)CCO2 (centres undefined) | i
COc1cccc(CN2CCc3nc(C4CC4)nc(-c4ccc(O)cc4)c3C2)c1 | i
Cc1ccc(-c2nc(C#N)c(N3CCN(C(=O)c4ccco4)CC3)o2)cc1 | i
CN1CCN(C(=O)C2CCCN(C3CCN(c4cc(C#N)ccn4)CC3)C2)CC1 (centres undefined) | 28µM*
O=C(O)CCn1ncc2cc(OCc3ccc(-c4cccc(CO)c4)cc3)ccc21 | i
CCOc1ccc(C(=O)N(Cc2cccc(Cl)c2)c2ccccn2)cc1 | i
CN1CCC(NC(=O)c2cccc3ccccc23)CC1 | i
O=C(Cc1ccc(F)cc1)N1CCCN(c2nc3ncccc3o2)CC1 | i
CCn1nc(C(=O)Nc2ccc(C)c(S(=O)(=O)N(C)C)c2)c2ccccc2c1=O | i
COc1ccc2c(C)c(CC(=O)NCc3ccc(C)cc3)c(=O)oc2c1 | i
Cc1cc(C)cc(N(C(=O)c2ccc3c(c2)OCO3)C2C=CS(=O)(=O)C2)c1 (centres undefined) | i
O=C(O)CCC(=O)OCc1ccccc1 | i
CN(Cc1ccco1)C(=O)c1ccc(-n2cnnn2)cc1 | i
Cc1noc2c(NCCN(C)C)cc(-c3cccc(C(F)(F)F)c3)nc12 | i
CC1(c2ccccc2)N(Cc2ccccc2F)C(=O)OC12CCN(C(=O)c1cccc(C#N)c1)CC2 (centres undefined) | i
COCCN1CCC(CN(Cc2ccncc2)C(=O)c2ccc(F)c(C)c2)CC1 | i
CCOc1ccc2c(n1)CCN(C(=O)c1ccn(CC)n1)C2 | i
CN(C)C1CCN(c2nccc(C3(c4ccccc4Cl)CCNCC3)n2)C1 (centres undefined) | 28µM*
SMILES | KDM5B inh
COc1cccc(S(=O)(=O)N2CCC(Cc3nncn3C)C2)c1 (centres undefined) | i
Cc1ccc(CNC(=O)N2CCCC(CN3CCC(C)CC3)CC2)cc1 (centres undefined) | i
N#Cc1cccc(C(=O)NCCCN2CCCC2)c1 | i
CCc1ccc2[nH]c(CSCC(=O)Nc3ccc(OC)c(Cl)c3)cc(=O)c2c1 | i
COc1ccc(Nc2nc(N3CCOCC3)c3nccnc3n2)cc1OC | i
Cn1c(CCNC(=O)CC2CCOC3(CCN(S(C)(=O)=O)CC3)C2)nc2ccccc21 (centres undefined) | i
Cn1ccnc1C(O)c1cc2n(n1)CCN(C/C=C/c1ccccc1)C2 (centres undefined) | i
Cc1cnc(C2CCNC2)n1Cc1ccc(F)cc1 (centres undefined) | i
O=C(O)CCc1conc1-c1cccc(F)c1 | i
COc1ccccc1Oc1ccc2c(c1)C(=O)N(CC1CCCO1)C2=O (centres undefined) | i
O=C(Cc1ccccc1)N1CCC(c2n[nH]c(=O)n2Cc2ccc(F)cc2)CC1 | i
c1cncc(COc2cc3c(cn2)NCCN(CC2CCCCC2)C3)c1 | 25µM*
Cc1ccc(-n2nc3n(c2=O)CCN(C(=O)c2cccc(Cl)c2)C3)cc1 | i
CC1(C(=O)OCC(=O)c2ccc(Br)cc2)CC1(Cl)Cl (centres undefined) | i
c1ccc(-c2cn3c(n2)CO[C@@H](CNC2CCOCC2)C3)cc1 | i
NCC(c1ccccc1)c1ccccc1 | i
O=C(/C=C/c1ccc[nH]1)c1ccc(I)cc1 | i
O=C(c1cccs1)N1CCN(c2nnc3ccccn23)CC1 | 22µM*
Cc1cc(C[C@@H]2COC[C@@H]2NC(=O)c2ccccc2-c2ccc(F)cc2)on1 | i
Cn1c(=O)c2ccnn2c2ccc(C(=O)NCC3CCN(Cc4cccc(F)c4)CC3)cc21 | 28µM*
CN1C(=O)CCC2(CNC(=O)c3cccn3C)CCC=C12 (centres undefined) | i
COCC1CCN(C(=O)C2CCCN(C(=O)c3ccccc3)CCC(=O)NCC2)CC1 (centres undefined) | i
O=C1Nc2ccccc2C12CCN(c1cc(C3CC(O)C3)ncn1)CC2 (centres undefined) | i
COc1ccccc1C(=O)NC1CC1 | i
CCOC(=O)c1ccccc1C(=O)c1ccccc1 | i
